141 variants from the emibetuzumab library of Makowski et al. (2022) can be followed below.

The other results are listed elsewhere or left out. The true hit rate is not given.

B1: VH:VL chains; a variant is named by its letters at X, in order (parent)
chain 1: QVQLVQSGAEVKKPGASVKVSCKASGYTFTDYXMHWVRQAPGQGLEWMGXVNPNXXXTTYNQKFEGRVTMTTDTSTSTAYMELRSLRSDDTAVYYCARXNXLDXWGQGTTVTVSS
chain 2: DIQMTQSPSSLSASVGDRVTITCSVSSSVSSIYLHWYQQKPGKAPKLLIYSTSNLASGVPSRFSGSGSGTDFTLTISSLQPEDFATYYCQVYSGYPLTFGGGTKVEIK

In this assay the parent is B1. Description: yeast display scFab, FACS + sequencing. To be noted: with MET. The procedure, abridged:
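A heavy-chain CDR mutant scFab library on yeast was enriched magnetically with HGFR-Fc-coated Protein A beads for two rounds and then by FACS after labelling with 1 nM HGFR-Fc and anti-Myc in PBSB with 1% milk for 3 h at room temperature, gating the top 50% antigen-positive cells. Antigen binding was judged positive if a sequence turned up in both antigen-positive deep-sequencing samples and negative if it turned up only in the input.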
On to ARAGSFWA, for which the antigen binding call was “no binding”.

For the variant FRGGSAVY, the antigen binding call is reported as “binds”.

Turning to FTEGDSGY, the antigen binding call is given as “no binding”.

FRTEGSGY: the antigen binding call is listed as “binds”.

For FRGRGAVY, the antigen binding call is on record as “binds”.

Regarding YKGRGSVD, the antigen binding call was “binds”.

In the case of FRGGSVGY, the antigen binding call is given as “no binding”.

As to YAGRGDVY, the antigen binding call is on record as “no binding”.

Take YRGANVVY: the antigen binding call is given as “no binding”.

Regarding FRGRGSVY, the antigen binding call is reported as “binds”.

On to YRGRGVVY, for which the antigen binding call is “binds”.

In the case of AGRGADLS, the antigen binding call was “no binding”.

As to YKGAAFWA, the antigen binding call is listed as “no binding”.

Take YRGAGAWA: the antigen binding call is on record as “binds”.

As to YKGAGAWA, the antigen binding call is “binds”.

In the case of YTGTSAWA, the antigen binding call was “no binding”.

On to VEGGGYSV, for which the antigen binding call is “no binding”.

Take YKARTSSS: the antigen binding call is “binds”.

For the variant YKARGSSS, the antigen binding call is on record as “binds”.

Consider DAARGSSV, for which the antigen binding call is given as “no binding”.

With YRARGSSS, the antigen binding call is recorded as “binds”.

For FGAAAVGD, the antigen binding call is “no binding”.

As to YRARGSAV, the antigen binding call is given as “binds”.

For the variant YKAKGSAV, the antigen binding call is “binds”.

For the variant YKTRDDAV, the antigen binding call is given as “no binding”.

On to YRAKGSAV, for which the antigen binding call is listed as “binds”.

On to YRAKGAAV, for which the antigen binding call is on record as “binds”.

In the case of YKEEDDAV, the antigen binding call is reported as “no binding”.

VEERDAVA: the antigen binding call is reported as “no binding”.

Consider VEGTSDGD, for which the antigen binding call is given as “no binding”.

As for VAGTGDVA, the antigen binding call is recorded as “no binding”.

YTKKTFSY: the antigen binding call is on record as “no binding”.

Regarding YRGRSSLY, the antigen binding call is “binds”.

Consider YGGRADVY, for which the antigen binding call is “no binding”.

Consider YRGEAFLY, for which the antigen binding call is on record as “no binding”.

With VKGRADLY, the antigen binding call was “no binding”.

Turning to YRGRASLY, the antigen binding call is “binds”.

On to YRARSSLY, for which the antigen binding call was “binds”.

For VAATGVSD, the antigen binding call was “no binding”.

For the variant SGEGNSWA, the antigen binding call is “no binding”.

In the case of DARGGAVV, the antigen binding call is listed as “no binding”.

YKRGGAVV: the antigen binding call is reported as “binds”.

On to VKREASVV, for which the antigen binding call is “no binding”.

Turning to FRRGSSVV, the antigen binding call is recorded as “binds”.

Regarding YRGRASVV, the antigen binding call is listed as “binds”.

YAGRADVV: the antigen binding call is “no binding”.

Consider YKGAGDVV, for which the antigen binding call is “no binding”.

As for FKTKDSVV, the antigen binding call was “no binding”.

For YKRGSSVV, the antigen binding call is recorded as “binds”.

For DGGENDVF, the antigen binding call is “no binding”.

As to DTTKGDVA, the antigen binding call is reported as “no binding”.

As to DAARGDVV, the antigen binding call is “no binding”.

As for VRGRDDVV, the antigen binding call is “no binding”.

Take VRGRSSVV: the antigen binding call was “binds”.

VRGRSDWV: the antigen binding call is reported as “no binding”.

For VRRGSSVV, the antigen binding call is listed as “binds”.

Turning to YRRGSSVV, the antigen binding call is on record as “binds”.

Regarding VRAEASVV, the antigen binding call is “no binding”.

With VATGDDWV, the antigen binding call is “no binding”.

Take SKGRSDVS: the antigen binding call is reported as “no binding”.

With DRAGDAVS, the antigen binding call is “no binding”.

Take YRAGTAVD: the antigen binding call is given as “binds”.

Consider YRAGTAVS, for which the antigen binding call is on record as “binds”.

In the case of DRAGDAVD, the antigen binding call was “no binding”.

For SAARDFWV, the antigen binding call is given as “no binding”.

DKEGGDLA: the antigen binding call is “no binding”.

In the case of YRKGASVD, the antigen binding call is “binds”.

As to YRKGSSVD, the antigen binding call was “binds”.

As to ATGGDDGF, the antigen binding call was “no binding”.

Take DTTGSDWA: the antigen binding call is “no binding”.

Consider DERRSSAF, for which the antigen binding call is given as “no binding”.

As for YRRGGAAF, the antigen binding call is “binds”.

For the variant YRKGASAF, the antigen binding call was “binds”.

As for VRRRGSAF, the antigen binding call is “binds”.

For the variant YERRSSAF, the antigen binding call is “binds”.

As to SERRSSAF, the antigen binding call was “no binding”.

In the case of DGGRGDAF, the antigen binding call is listed as “no binding”.

Consider DGTGGSGA chain 1 R67H, for which the antigen binding call is “no binding”.

For YRRRGAAF, the antigen binding call is “binds”.

On to YRRRGSAF, for which the antigen binding call is “binds”.

Regarding VRRRGSLF, the antigen binding call was “binds”.

Turning to FRRRDAAF, the antigen binding call is listed as “no binding”.

Turning to DKGEGDGA, the antigen binding call is listed as “no binding”.

As to SKAGSDVA, the antigen binding call is reported as “no binding”.

With YRGRGFWF, the antigen binding call is “binds”.

YRGRSAWF: the antigen binding call is “binds”.

Regarding DRGRDAWF, the antigen binding call is on record as “no binding”.

Consider FRTGSAWF, for which the antigen binding call is given as “no binding”.

Turning to YKGRGFWA, the antigen binding call is reported as “no binding”.

In the case of FRGRGAWF, the antigen binding call is recorded as “binds”.

For the variant YRTRGAWF, the antigen binding call is “binds”.

As for YAGGDDAA, the antigen binding call was “no binding”.

For VEAGTAVA, the antigen binding call was “no binding”.

In the case of YEGTGAVF, the antigen binding call is “no binding”.

In the case of YRGRGAWF, the antigen binding call was “binds”.

For the variant YAGRGDVF, the antigen binding call is reported as “no binding”.

As to YRGRGAVF, the antigen binding call is “binds”.

VAREDDWA: the antigen binding call is reported as “no binding”.

Consider YTRKSSVD, for which the antigen binding call is “no binding”.

As for YTKTSSVD, the antigen binding call was “no binding”.

On to YTEEAAVD, for which the antigen binding call was “binds”.

As for YKRGSSVD, the antigen binding call is on record as “binds”.

As to VKRGSSVD, the antigen binding call is listed as “binds”.

On to VATTDSVD, for which the antigen binding call is recorded as “no binding”.

Consider AATTDSVD, for which the antigen binding call was “binds”.

For YTRGASLD, the antigen binding call is given as “no binding”.

For VARGGSVD, the antigen binding call is “no binding”.

For VKRGSFVD, the antigen binding call is listed as “no binding”.

With DATTDSVD, the antigen binding call is recorded as “no binding”.

Take DAGGGDWD: the antigen binding call is on record as “no binding”.

For the variant DAGGADVY, the antigen binding call is listed as “no binding”.

Turning to YATAADWD, the antigen binding call is listed as “no binding”.

Consider ATRTDDVF, for which the antigen binding call was “no binding”.

As to DEGEDAGA, the antigen binding call is on record as “no binding”.

Regarding SEEGSDAS, the antigen binding call is “no binding”.

Turning to YKRRDSVD, the antigen binding call is “binds”.

As to YKTGDSVD, the antigen binding call was “binds”.

Turning to YARGTAVD, the antigen binding call is listed as “no binding”.

With YKRGSFVD, the antigen binding call is recorded as “no binding”.

For the variant YKRGSAVD, the antigen binding call is listed as “binds”.

For DGGTNSSA, the antigen binding call was “no binding”.

On to DEGGTALA, for which the antigen binding call is listed as “no binding”.

SEGTGSGD: the antigen binding call is given as “no binding”.

Take FGGEGDGA: the antigen binding call is on record as “no binding”.

On to VKRATSWD, for which the antigen binding call was “no binding”.

As to YKTGSSWD, the antigen binding call is on record as “binds”.

As for YKTGDSWV, the antigen binding call was “no binding”.

Turning to YKRGGSWD, the antigen binding call was “binds”.

YKRGSSWD: the antigen binding call is reported as “binds”.

On to DGARNFGV, for which the antigen binding call is given as “no binding”.

Take DTGANDWV: the antigen binding call is recorded as “no binding”.

In the case of DATGGAAA, the antigen binding call is reported as “no binding”.

Regarding SRGANAWD, the antigen binding call is “no binding”.

Regarding SKGRGAWV, the antigen binding call is “binds”.

As to SKGGSAWD, the antigen binding call is “no binding”.

Turning to SAGRGDWD, the antigen binding call was “no binding”.

For SRGRGSWD, the antigen binding call is on record as “binds”.

Consider SKGRGAWD, for which the antigen binding call is “binds”.

For SKAENAWV, the antigen binding call was “no binding”.

In the case of SRGRGAWD, the antigen binding call is “binds”.

SAGGGAWV: the antigen binding call is given as “no binding”.
